# Results reported in PubChem BioAssay AID1878 (Sanford-Burnham Center for Chemical Genomics, 2009).
# In all, about 1,000 compounds went through this assay and about 200 (20%) were called active. Rule as the data show it: active = inhibition above about 55%; inactive = the rest. Not all results are given here. Potency and affinity values are given separately.
# Molecular target: Dual specificity protein phosphatase 3 (Homo sapiens) (UniProt P51452)
# Assay: VHR1 phosphatase inhibitors, biochemical (AID 1878)
# Conditions: recombinant VHR phosphatase, fluorogenic substrate; at 13.3 µM; hits give high values
# Chain of Dual specificity protein phosphatase 3 (Homo sapiens) (P51452 whole entry, looked up): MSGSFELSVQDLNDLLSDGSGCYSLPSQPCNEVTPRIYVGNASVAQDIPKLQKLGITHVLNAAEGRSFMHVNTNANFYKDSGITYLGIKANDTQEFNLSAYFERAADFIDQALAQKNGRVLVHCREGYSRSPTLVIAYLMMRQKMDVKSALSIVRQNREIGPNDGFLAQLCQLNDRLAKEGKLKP
row,Compound,inhibition
1,COc1ccc(NC(=O)CN2C(=O)/C(=C3\SC(=S)N(CCC(=O)O)C3=O)c3ccccc32)cc1,74.7% (active)
2,CC(C(=O)NCCCc1ccccc1)n1cccc1C(=O)c1ccccc1 (stereo unspecified),17.1% (inactive)
3,Cc1ccc(F)c(CNC(=O)C2CCC(=O)N(Cc3ccccn3)C2)c1F (stereo unspecified),1.1% (inactive)
4,C=CCn1c(=O)c2c(nc3n2CCCN3Cc2ccccc2)n(C)c1=O,-4% (inactive)
5,Cc1ccc(NC(=O)Nc2nnc(-c3ccncc3)s2)cc1C,94.2% (active)
6,CC(=O)c1cccc(OCc2cc(C(=O)N3CC4C[C@@H]5CC3C[C@H](C4)C5)no2)c1,21.3% (inactive)
7,CCOc1cc(/C=C(\C#N)C(=O)Nc2ccccc2C(=O)O)ccc1OC(=O)c1ccc(C)cc1,87.8% (active)
8,Cc1ccc2nc(N3CCN(C)CC3)c(C=O)c(=O)n2c1,2.4% (inactive)
9,CCOc1ccc(C(=S)N2CCCC2)c(OCC)c1,-7.2% (inactive)
10,CC(=O)c1ccc(S(=O)(=O)Nc2ccc(N3CCOCC3)cc2)cc1,-2% (inactive)
11,CCN1CCN(CCCNC(=O)CN2C(=O)c3cccnc3Oc3ccc(Cl)cc32)CC1,14% (inactive)
12,Cc1ccc(S(=O)(=O)/C(C#N)=C/c2c(N3CCOCC3)nc3c(C)cccn3c2=O)cc1,3% (inactive)
13,O=C(Nc1cccc(O)c1)C1CC(c2cccc(Br)c2)=NO1 (stereo unspecified),6.5% (inactive)
14,CC(=O)c1ccc(OCC(=O)N2CCCC(Nc3ccc(C)c(C)c3)C2)cc1 (stereo unspecified),3.2% (inactive)
15,CSCCNC(=O)c1ccc2nc(Cc3ccccc3F)oc2c1,-8.6% (inactive)
16,O=C(O)c1ccc(/C=N/NC(=O)c2cc3c(ccc4ccccc43)o2)cc1,98.7% (active)
17,Cc1ccccc1-c1nc(CS(=O)(=O)CC(=O)NC2CCCC2)c(C)o1,7.2% (inactive)
18,COC(=O)c1ccc(CN2CCCC(CNC(=O)Cc3ccc(OC)cc3)C2)cc1 (stereo unspecified),-1% (inactive)
19,Cc1ccccc1N1C(=O)C2ON(c3ccccc3)C(c3ccncc3)C2C1=O (stereo unspecified),-3.4% (inactive)
20,O=C(O)CCN1C(=O)/C(=C/c2cn(-c3ccccc3)nc2-c2cccs2)SC1=S,98% (active)
21,COc1cccc(CNCCc2ccc3c(c2)OCO3)c1OC,26.4% (inactive)
22,OCCC1CCCCN1CC(O)COCc1ccc(Cl)cc1 (stereo unspecified),-7.1% (inactive)
23,CCCCN(CCCNC(=O)c1ccc(CS(=O)(=O)c2c(Cl)cccc2Cl)o1)Cc1ccccc1,-4.4% (inactive)

row,Compound,inhibition
1,O=C(CSc1nc2ccccc2[nH]1)NCCN1CCCCC1,-5.4% (inactive)
2,CSc1ncc(C(=O)Nc2cc(C)ccc2C)c(C)n1,-5.1% (inactive)
3,COc1ccnc2c1c(=O)n(Cc1ccc(Cl)cc1)c(=O)n2C,0.3% (inactive)
4,CCCCCCN1CC(=O)N2Cc3[nH]c4ccccc4c3C[C@H]2C1=O,11.5% (inactive)
5,CC1CC(C)CN(CCCNC(=O)C2CCCN(S(=O)(=O)N3CC(C)CC(C)C3)C2)C1 (stereo unspecified),20.9% (inactive)
6,CC1CCN(S(=O)(=O)c2ccc3c(c2)N(CC(=O)NCCCN2C(C)CCCC2C)C(=O)CO3)CC1 (stereo unspecified),-11.5% (inactive)
7,Cc1ccc(NC(=O)NCCN2CCCCC2)cc1C,-2% (inactive)
8,O=C(N=C1SC2CS(=O)(=O)CC2N1Cc1ccccc1)C1CCCO1 (stereo unspecified),-9.5% (inactive)
9,Cc1ccccc1-c1nc(CS(=O)(=O)CC(=O)NCCCN2CC(C)CC(C)C2)c(C)o1 (stereo unspecified),28.9% (inactive)
10,COc1ccc(N(C)S(=O)(=O)c2ccc3c(c2)NC(=O)CC(=O)N3)c(OC)c1,7.8% (inactive)
11,Cc1ccc(NC(=O)COc2cccc(-n3cnnn3)c2)cc1[N+](=O)[O-],-11.9% (inactive)
12,Cn1c(=O)c(=O)n(C)c2cc(N3CCOCC3)c(NS(=O)(=O)c3ccc(F)c(Cl)c3)cc21,-2.4% (inactive)
13,N#CC(c1cccnc1)N1CCOCC1 (stereo unspecified),5.3% (inactive)
14,O=C(O)CN1C(=O)/C(=C2\C(=O)N(Cc3ccccc3Cl)c3ccccc32)SC1=S,96.7% (active)
15,O=C(CN1CCCCCC1)N/N=C/c1ccc2ccccc2c1,-6.1% (inactive)
16,O=C(CCC(=O)c1ccc(Cl)cc1)NCc1ccccc1,3.5% (inactive)
17,CCN1C(=O)N(c2ccc(C(C)=O)cc2)S(=O)(=O)c2ccccc21,-4.4% (inactive)
18,CCOc1ccc2nc(N3CCCC(C(=O)NCCCN4C(C)CCCC4C)C3)sc2c1 (stereo unspecified),-12.1% (inactive)
19,COC(=O)c1ccc(COc2ccc(F)cc2)o1,27.9% (inactive)
20,O=c1c2c3nc4ccccc4nc3n(-c3ccc4c(c3)OCCO4)c2ncn1C1CCCC1,96.5% (active)
21,CCC1CCCCN1CCCNS(=O)(=O)c1ccc2c(c1)oc(=O)n2C (stereo unspecified),-1.5% (inactive)
22,CCC(C)NC(=O)c1ccc(CSCc2ccc(Cl)cc2)o1 (stereo unspecified),-3.4% (inactive)
23,Cc1cc(NC(=O)CCCN2C(=O)/C(=C\c3cccs3)SC2=S)no1,-12% (inactive)

row,Compound,inhibition
1,O=C(c1ccccc1)C1CCN(C(=O)c2ccc(Cl)cc2)CC1,-17.9% (inactive)
2,CCOc1ccc(CNC(=O)C(=O)c2cn(CC(=O)N3CCOCC3)c3ccccc23)cc1OC,-5.3% (inactive)
3,COc1cccc(/C=N/Nc2ncnc3c2[nH]c2ccc(C)cc23)c1OC,97.6% (active)
4,Cc1c(NC(=O)c2ccc(Cl)c(S(=O)(=O)N3CCCCC3)c2)c(=O)n(-c2ccccc2)n1C,-10.6% (inactive)
5,CC(=O)c1ccc(NC(=O)c2ccc3nc(-c4ccco4)c(-c4ccco4)nc3c2)cc1,92.7% (active)
6,CC1CCN(CCCNC(=O)C2CCN(S(=O)(=O)N3CCC4(CC3)OCCO4)CC2)CC1,1.6% (inactive)
7,CCOC(=O)C1=C(N)Oc2ccc3ccccc3c2C1c1ccc(O)c(OC)c1 (stereo unspecified),-1.4% (inactive)
8,O=C(COCc1cc(-c2ccc3c(c2)OCO3)on1)Nc1cccnc1Cl,2.9% (inactive)
9,CCC(C)(C)NC(=O)CN(C(=O)CCC(=O)Nc1nccs1)c1ccc2c(c1)OCCO2,1.8% (inactive)
10,Nc1c(C(=O)NC2CC2)sc2nc3c(c(-c4ccco4)c12)CC/C3=C/c1ccco1,11.4% (inactive)
11,COc1ccc(/C=C/C(=O)NC(=S)Nc2cc([N+](=O)[O-])ccc2O)cc1OC,95.7% (active)
12,CC1(C)CC(NC(=O)c2cccc(Cl)c2)CC(C)(C)N1,2.3% (inactive)
13,Cn1c(SCC(=O)c2ccc3c(c2)Cc2ccccc2-3)nnc1-c1ccccc1,83.7% (active)
14,COc1ccc(NC(C)=O)cc1NC(=O)CSc1nnc(C2CCCCC2)n1N,0.2% (inactive)
15,COc1cccc(NC(=O)NCCN2CCCCC2)c1,-15.8% (inactive)
16,CC(C)(C)CC(=O)Nc1ccc(-c2nnc3n2CCCCC3)cc1,27.9% (inactive)
17,CCOc1ccccc1NC(=O)c1nnn(CC(=O)Nc2ccc3c(c2)OCO3)c1N,-0.3% (inactive)
18,O=C(Nc1ccccc1Cl)c1cc2ccccc2o/c1=N\O,-1% (inactive)
19,CC1CCN(CCc2nc3cc(NC(=O)C(C)C)ccc3n2C)CC1,9.3% (inactive)
20,Cc1ccc(NC(=O)NN2CCN(C)CC2)cc1C,-0.5% (inactive)
21,O=C(Cn1c2ccccc2c2nc3n(c(=O)c21)CCS3)N1CCCC1,-3.8% (inactive)
22,CC1(C)CC(NC(=S)Nc2ccc(S(N)(=O)=O)cc2)CC(C)(C)N1,58.2% (active)
23,CCC(=O)N1CCN(c2ccc(NC(=O)c3ccc(N4CCOCC4)c([N+](=O)[O-])c3)cc2)CC1,-6.9% (inactive)

row,Compound,inhibition
1,COc1ccc(C(=O)NCc2ccc(N3CCN(C)CC3)cc2)cc1,21.1% (inactive)
2,Cc1cc(Cl)cc(Cl)c1OCCN1CCCC1,-2.7% (inactive)
3,O=C(COc1ccc2c(-c3ccccc3)cc(=O)oc2c1)Nc1cccnc1,92.7% (active)
4,O=C(Nc1cccc(-n2cnnn2)c1)c1ccc(Cl)cc1Cl,3.8% (inactive)
5,Cc1ccc(NC(=O)CCNC(=O)c2ccccc2Cl)nc1,1.9% (inactive)
6,O=S(=O)(c1cc(Cl)ccc1Cl)N1CCc2ccccc21,-1.3% (inactive)
7,CCN(C(=O)c1ccc(S(=O)(=O)N(C)C)cc1)C(C)C(=O)Nc1ccc(C)cc1 (stereo unspecified),5.9% (inactive)
8,Cc1ccc(-n2ncc3c2CCCC3NC(=O)CCc2cnccn2)cc1C (stereo unspecified),-2.7% (inactive)
9,CN1C(=O)CN=C(c2ccc(Cl)cc2)c2cc(Cl)ccc21,16% (inactive)
10,Cn1cnc(S(=O)(=O)N2CCN(c3ccc(F)cc3)CC2)c1,-8% (inactive)
11,COc1cc(/C=C2\SC(=O)N(Cc3ccc(F)cc3)C2=O)cc([N+](=O)[O-])c1O,53% (active)
12,COc1ccc2c(c1)c(C(=O)N/N=C/c1ccc(OC)c(OC)c1)c(C)n2C,-4.6% (inactive)
13,O=C(Nc1cc(-c2nc3ncccc3o2)ccc1Cl)c1cccs1,-1.1% (inactive)
14,Cc1ccc2cc(CN(CC3CCCO3)C(=O)c3cccs3)c(=O)[nH]c2c1 (stereo unspecified),-11.2% (inactive)
15,Cc1ccccc1-n1c(SCC(=O)Nc2ccccc2Cl)nc2n[nH]c(C)c2c1=N,-7.4% (inactive)
16,CCOc1ccc(C(=O)N2CCC3(CC2)NCCc2[nH]cnc23)cc1,-8.9% (inactive)
17,COc1ccccc1N1CCN(C2CCCN(Cc3cc(F)cc(F)c3)C2)CC1 (stereo unspecified),-2.1% (inactive)
18,O=S(=O)(NCCc1csc(-c2cccnc2)n1)c1ccc(F)cc1,-3.7% (inactive)
19,Cc1ccc(N=Nc2cc(C)ccc2O)c(C)c1,0.1% (inactive)
20,O=[N+]([O-])c1ccc(-c2nnc(S)n2-c2ccccc2)cc1,-5.8% (inactive)
21,O=C(O)c1ccc(-n2cccc2/C=C2/SC(=O)N(CC(=O)N3CCCC3)C2=O)cc1,96.8% (active)
22,CCN1CCN(C(CNS(=O)(=O)c2ccc(OC)c(C)c2)c2cccnc2)CC1 (stereo unspecified),-7.5% (inactive)
